Source: PubChem BioAssay
For part of these data: Entries with a potency or affinity are not part of this list. The source made the active and inactive calls.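 How the source made its calls, unless noted: active means fitted half-maximal concentration within the tested range, moderate curve steepness, significant signal drop, and little compound fluorescence or bead-linkage interference; inactive means the rest.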

What was measured:
[1] = target: Cell division control protein 42 homolog (Homo sapiens) (UniProt P60953); test: inhibition of fluorescent GTP binding to constitutively active Cdc42 – biochemical, multiplex bead flow cytometry, Bodipy-FL-GTP, dose response (AID 1333;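 active means fitted half-maximal concentration within the tested dose range, moderate curve steepness, a statistically real signal drop, and little compound fluorescence or tag-binding interference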)
[2] = target: Cell division control protein 42 homolog (Homo sapiens) (UniProt P60953); test: inhibition of fluorescent GTP binding to wildtype Cdc42 – biochemical, multiplex bead flow cytometry, Bodipy-FL-GTP, dose response (AID 1334); settings: bead-based flow cytometry, Bodipy-FL-GTP binding to GST-Cdc42; at 100 µM (top of the series) unless noted
[3] = target: GTPase HRas (Homo sapiens) (UniProt P01112); test: Ras wt fluorescent GTP loading blockade – biochemical, wildtype, multiplex bead flow cytometry, dose response (AID 1335;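 active means fitted half-maximal concentration within 10 nM to 100 µM, steepness 0.5 to 2, significant signal drop, low assay interference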); settings: bead-based flow cytometry, Bodipy-GTP binding to GST-Ras; at 100 µM (top of the series) unless noted
[4] = tested on: Ras-related protein Rab-7a (dog), GTP binding; test: blockers of fluorescent GTP binding to Rab7 – biochemical, wildtype, multiplex bead flow cytometry, dose response (AID 1336; call rule not given here)
[5] = target: Ras-related C3 botulinum toxin substrate 1 (Homo sapiens) (UniProt P63000); test: inhibition of wildtype Rac1 nucleotide loading – biochemical, multiplex bead flow cytometry, dose response (AID 1340;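 active means dose curve with midpoint inside tested range, moderate steepness, plateau gap beyond fit error, low compound glow and bead-link interference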); settings: GST-Rac1 beads, Bodipy-FL-GTP binding; at 100 µM (top of the series) unless noted
[6] = target: GTPase HRas (Homo sapiens) (UniProt P01112); test: blockade of GTP loading onto mutant Ras – biochemical, activated mutant, multiplex bead flow cytometry, dose response (AID 1341;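 active means dose-response curve with midpoint inside the tested range, moderate steepness, significant amplitude and little compound fluorescence or bead-attachment interference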;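 further: GST-tagged constitutively activated Ras mutant immobilized on beads and multiplexed with other GTPases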)

Sequence of Cell division control protein 42 homolog (Homo sapiens) (P60953 whole entry, looked up): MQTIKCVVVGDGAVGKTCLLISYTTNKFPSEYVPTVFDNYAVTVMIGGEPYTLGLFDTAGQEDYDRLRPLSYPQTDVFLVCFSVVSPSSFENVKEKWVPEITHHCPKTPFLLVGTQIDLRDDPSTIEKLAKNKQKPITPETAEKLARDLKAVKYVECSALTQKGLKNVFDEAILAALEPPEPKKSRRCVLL
Sequence of GTPase HRas (Homo sapiens) (P01112 whole entry, looked up): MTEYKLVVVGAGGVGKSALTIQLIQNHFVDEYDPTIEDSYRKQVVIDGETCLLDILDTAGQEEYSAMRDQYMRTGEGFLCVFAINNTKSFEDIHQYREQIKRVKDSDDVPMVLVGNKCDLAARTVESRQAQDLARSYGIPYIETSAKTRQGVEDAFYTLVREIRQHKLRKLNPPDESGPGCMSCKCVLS

Compound	outcome [1]	fluorescence, percent of control (lower = inhibition) [2] [%]	GTP binding, percent of control [3] [%]	outcome [4]	GTP binding signal, raw median fluorescence (lower = inhibition) (MCF (arbitrary fluorescence units)) [5]	outcome [6]
O=C(Cn1cnc2cc([N+](=O)[O-])ccc2c1=O)NCCc1ccc(F)cc1	inactive	35.9	80.9	inactive	182	inactive
O=C(O)c1cccnc1OCc1ccccc1	inactive	88.8	103	inactive	63.4	inactive
O=C(C#Cc1cccc(O)c1)c1ccc([N+](=O)[O-])cc1	inactive	71.6	196	inactive	138	inactive
CN(/N=C/C=C/c1ccccc1)C1=NS(=O)(=O)c2ccccc21	inactive	40.3	51.8	inactive	124	inactive
COc1ccc(S(=O)(=O)N2CCOCC2)cc1C(=O)Nc1nc2ccccc2s1	inactive	46.1	55.9	inactive	153	inactive
CNC(=O)COC(=O)c1cc(NC(=O)c2ccco2)c(OC)c(OC)c1	inactive	39.3	78	inactive	158	inactive
CCC(C)(C)NC(=O)c1ccc2c(c1)N(CC(=O)OC)C(=O)C(C)(C)O2	inactive	34.2	82.4	inactive	253	inactive
O=C(N/N=C/c1ccc([N+](=O)[O-])o1)c1cn(-c2ccccc2)nc1-c1ccc(Cl)cc1	inactive	31.7	77	inactive	207	inactive
O=c1n(Cc2ccc(Cl)cc2)c2sc3c(c2c2ncnn12)CCCC3	inactive	78.9	126	inactive	146	inactive
N#Cc1c(=O)c2nc(NCc3ccccc3)ncc2n2ccccc12	inactive	41.3	48.1	inactive	0	inactive
CC1=NC(=O)C(N=Nc2ccccc2C(=O)O)N1c1ccccc1 (stereo not given)	inactive	28.8	69.9	inactive	180	inactive
NC(=O)COC(=O)c1cccc2c1-c1ccccc1C2=O	inactive	33.4	75	inactive	176	inactive
COc1ccc(-c2nnc(CSc3nc4ccccc4c(=O)n3C)o2)cc1OC	inactive	39.2	87.3	inactive	320	inactive
COc1ccccc1C(=O)N=Nc1c(O)[nH]c2ccc([N+](=O)[O-])cc12	inactive	23.9	51.1	inactive	115	inactive
Cc1cc(N/N=C/c2ccc(O)cc2O)nc(-n2nc(C)cc2C)n1	inactive	41	53.3	inactive	141	inactive
COc1cc2c3nnc(-c4ccc(F)cc4)c-3cn(Cc3cccc(F)c3)c2cc1OC	inactive	38.2	86.4	inactive	293	inactive
COc1cccc(/C=N/Nc2nn3cnnc3c3ccccc23)c1	inactive	36.5	47.3	inactive	120	inactive
CCN(CC)S(=O)(=O)c1ccc2oc(C(=O)N3CCc4ccccc4C3)c(C)c2c1	inactive	59.3	78	inactive	0	inactive
O=C(Nc1cccc(-c2ccc3nncn3n2)c1)c1ccco1	inactive	32.1	73	inactive	157	inactive
Cc1cc(C)n2nc(SCCOc3ccccc3)nc2n1	inactive	31.1	71.1	inactive	183	inactive

Compound	outcome [1]	fluorescence, percent of control (lower = inhibition) [2] [%]	GTP binding, percent of control [3] [%]	outcome [4]	GTP binding signal, raw median fluorescence (lower = inhibition) (MCF (arbitrary fluorescence units)) [5]	outcome [6]
COc1cc(/C=C(/C#N)c2nc3ccccc3[nH]2)ccc1OCc1ccc(C(=O)O)o1	inactive	21.9	59.6	inactive	116	inactive
COc1ccc(N/C=C/c2nc(SC)nnc2C)cc1	inactive	31.3	72.4	inactive	183	inactive
O=C(O)c1ccc(CNCc2ccc(F)cc2)s1	inactive	61.1	84.5	inactive	34.7	inactive
Nc1nc2c(c(=O)[nH]1)C(c1cccc3ccccc13)C1=C(N2)c2ccccc2C1=O (stereo not given)	inactive	31	75.5	inactive	204	inactive
CC(C)(C)NC(=O)c1ccc2nsnc2c1	inactive	52.7	66.2	inactive	213	inactive
Cc1ccc(/C=N/NC(=O)C2CCN(Cc3ccc(F)cc3Cl)CC2)o1	inactive	39	82.7	inactive	241	inactive
O=c1c2ccccc2nc2ccc(NCc3cccs3)nn12	inactive	33.1	76.2	inactive	195	inactive
COc1ccccc1OCCn1cc(C(=O)O)c2cc(Cl)ccc21	inactive	55.3	204	inactive	57.7	inactive
C=CCOc1cccc(/C=N/NC(=O)CN(c2cc(Cl)ccc2OC)S(=O)(=O)c2ccc(C)c([N+](=O)[O-])c2)c1	inactive	50.3	56	inactive	0	inactive
Cc1ccccc1Nc1cc(C(=O)O)c2ccccc2n1	inactive	62.2	86.6	inactive	32.7	inactive
COc1cccc(N2CCN(C(=O)c3cccn4c(=O)c5c(C)c(C)sc5nc34)CC2)c1	inactive	32.1	72.9	inactive	163	inactive
O=C(O)c1ccccc1C(=O)OCc1ccc(F)cc1F	inactive	89.8	106	inactive	72.5	inactive
CCCCCn1nc(C(=O)OCC(=O)c2c(N)n(C)c(=O)n(C)c2=O)c2ccccc2c1=O	inactive	34	79.6	inactive	232	inactive
CCOC(=O)C1(Cc2ccccc2)CCCN(CCO)C1 (stereo not given)	inactive	37.6	80.3	inactive	246	inactive
O=C(O)Cn1c(SCCOc2ccccc2Cl)nc2ccccc21	inactive	60.2	86.5	inactive	30.5	inactive
CCCn1cc(CN2CCCC(CNC(=O)c3ccc(F)cc3)C2)c(C)n1 (stereo not given)	inactive	37.6	85.7	inactive	247	inactive
N#CC(C#N)=C1C=CC=CN1/C(=C\c1ccccc1Cl)C(=O)c1ccccc1	inactive	26.2	76.3	inactive	226	inactive
COc1ccc(C(=O)N/C(=C\c2cccc([N+](=O)[O-])c2)C(=O)Nc2cccc(C(=O)O)c2)cc1	inactive	35.1	78.2	inactive	162	inactive
COc1ccc(/C=C2\SC(=S)N(CCCC(=O)NNC(=O)c3ccccc3O)C2=O)cc1	inactive	32.8	73.5	inactive	203	inactive
CCCc1cc(NCc2ccccn2)n2c(nc3ccccc32)c1C#N	inactive	30.1	68.2	inactive	167	inactive

Compound	outcome [1]	fluorescence, percent of control (lower = inhibition) [2] [%]	GTP binding, percent of control [3] [%]	outcome [4]	GTP binding signal, raw median fluorescence (lower = inhibition) (MCF (arbitrary fluorescence units)) [5]	outcome [6]
Cc1nc2ncccn2c1-c1csc(Nc2ccc(O)cc2)n1	inactive	20.9	46.8	inactive	106	inactive
Cc1ccc(C)c(NC(=S)NNC(=O)c2cc3c(s2)CCC(C)C3)c1 (stereo not given)	inactive	49.9	67.1	inactive	176	inactive
Cc1nn(-c2ccc(F)cc2)c(Cl)c1/C=C(\CC(=O)O)c1nc2ccccc2s1	inactive	77.1	127	inactive	160	inactive
N=c1oc2ccc3ccccc3c2cc1-c1nc(-c2ccccc2)cs1	inactive	32.3	75	inactive	209	inactive
Cc1ccccc1OCCn1cc(C(=O)O)c2ccccc21	inactive	96.9	131	inactive	83.8	inactive
CC(C)(C)NC(=O)CCN(/N=C/c1ccc([N+](=O)[O-])o1)C1=NS(=O)(=O)c2ccccc21	inactive	23.6	33.1	inactive	86.3	inactive
COc1cc(/C=N/Nc2nncn2/N=C/c2ccc(O)c(OC)c2)ccc1O	inactive	30.7	68.3	inactive	147	inactive
CC(=O)N1C(=O)/C(=C2\SC(=S)N(NC(=O)c3ccc(O)cc3)C2=O)c2ccccc21	inactive	31.6	70.8	inactive	155	inactive
Cc1cc(-c2n[nH]c(=S)n2/N=C/c2cccc([N+](=O)[O-])c2)n[nH]1	inactive	35	51	inactive	102	inactive
COc1ccc(CC2(CO)CCN(S(=O)(=O)c3sccc3C)CC2)cc1	inactive	35.4	82.2	inactive	273	inactive
Oc1ccc(C2=Nn3c(nnc3-c3ccco3)SC2)cc1O	inactive	25.1	35.2	inactive	0	inactive
CSc1nc2ccc(NC(=O)C3CC(=O)N(Cc4ccco4)C3)cc2s1 (stereo not given)	inactive	34	75.3	inactive	195	inactive
CCOC(=O)c1cnc2c(C#N)cnn2c1N	inactive	33.6	72.1	inactive	167	inactive
O=C(O)c1cccnc1SCc1ccccc1Cl	inactive	103	119	inactive	88.1	inactive
Cc1cc(-c2n[nH]c(=S)n2/N=C/C(Cl)=C/c2ccccc2)n[nH]1	inactive	33.9	78.7	inactive	229	inactive
Cc1ccccc1COc1cccc(C)c1C(=O)O	inactive	58	200	inactive	56.1	inactive
O=C(C#Cc1ccccn1)c1ccc([N+](=O)[O-])cc1	inactive	51	162	inactive	56.2	inactive
O=C(COn1nnc2ccc(Cl)cc21)NCc1ccccc1	inactive	89.6	154	inactive	183	inactive
Oc1ccc(NC(=S)N=Nc2c(O)[nH]c3ccccc23)cc1	inactive	16.7	62.5	inactive	62.8	inactive
Cc1ccc(OCc2ccccc2C)c(C(=O)O)c1	inactive	58.3	207	inactive	54.4	inactive
